Hits are enriched below; roughly 10% of the tested compounds scored in any of these assays.
12-hLO inh – blocks human 12-lipoxygenase activity; P18054; purified 12-hLO, xylenol orange hydroperoxide absorbance; Potency, µM (titrated, usually from 57.1 µM), hits mostly inhibitors; hit rate 0.12% among 150,000; AID 1452; active means well fitted inhibition curve with a large enough effect; inconclusive means small, poorly fitted or top-dose-only effect; further: nearly all actives have a fitted effect of over 55% in size
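Purified human 12hLO (150 nM final) was preincubated with compounds for 15 min at room temperature in 25 mM Hepes pH 7.0, 0.01% Triton X-100, then reacted with 40 uM arachidonic acid for 30 min. Hydroperoxide was detected with ferrous iron/xylenol orange.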
ALDH1A1 block – ALDH1A1 (human) enzyme inhibition; Potency, µM (doses to about 75.3 µM), actives largely listed as inhibitors; hit rate 7.3% among 220,000; P00352; Purified ALDH1A1, NADH fluorescence, propionaldehyde substrate; AID 1030
PNC assembly inh – perinucleolar compartment assembly inhibition; hit rate 3.1% among 140,000; activity change (PNC), negative = inhibition, % at 10 µM; PC3M PTB-GFP, PNC prevalence imaging, 16 h; stronger effect = lower value; AID 2417;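 active means readout at or below -70, meaning at least 70% loss of cells showing the perinucleolar compartment, a nuclear body marking cancer cells; inconclusive means readout between -30 and a set limit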
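Compounds are pinned in duplicate onto adhered PC3M cells stably expressing GFP-tagged PTB and incubated 16 h at 37 C. Cells are then fixed, nuclei stained with Hoechst, and PNC-positive cells counted.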
HPGD inh – HPGD (human) dehydrogenase inhibition; hit rate 4.3% among 150,000; Potency, µM, hits mostly inhibitors; purified HPGD, NADH fluorescence kinetic, PGE2 substrate; P15428
Target sequence (P15428 whole entry, looked up): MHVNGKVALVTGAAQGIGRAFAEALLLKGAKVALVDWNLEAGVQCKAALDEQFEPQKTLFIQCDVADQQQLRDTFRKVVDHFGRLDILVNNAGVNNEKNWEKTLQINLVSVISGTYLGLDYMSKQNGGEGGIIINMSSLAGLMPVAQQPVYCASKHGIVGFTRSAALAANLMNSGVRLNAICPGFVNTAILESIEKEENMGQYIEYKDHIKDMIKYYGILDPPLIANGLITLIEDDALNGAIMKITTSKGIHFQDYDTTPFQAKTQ
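20 nM HPGD preincubated 15 min at room temperature with compound in 50 mM Tris-HCl pH 8, 0.01% Tween 20. Started with 1 mM NAD+ and 30 uM prostaglandin E2; NADH fluorescence (360/450 nm) read 5 times over 30-s intervals, last minus first.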
Lamin A splicing – modulators of lamin A splicing. hit rate 0.01% among 200,000. HeLa LMNA splicing GFP/RFP minigene ratio, 48 h. Potency, µM (doses to about 46.1 µM), hits mostly inhibitors; active means well fitted inhibition curve with a large enough effect in the signal ratio, with a control signal flat, not every such curve was filed as active; inconclusive means small, poorly fitted or top-dose-only effect, or effect the other way, or a change in a side signal; the % refers to the signal ratio
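S3 HeLa stable clones carrying a lamin A-EGFP splicing minigene plus DsRed2 were seeded at 600 cells/well in Opti-MEM with 2% FBS, pin-dosed and incubated 48 h at 37°C. Acumen cytometry (488 nm) gave the GFP/RFP total-intensity ratio.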
A number is an active result; i = inactive; ? = inconclusive; nt = not tested or not shown; [ ] = remark or other dose. Unless noted, the call rests on the fitted dose curve; in most records, active means well fitted inhibition curve with a large enough effect (not every such curve was filed as active); inconclusive means small, poorly fitted or top-dose-only effect, or another doubt; inactive means no such curve, though single readings can be large or run the other way.

SMILES | 12-hLO inh | ALDH1A1 block | PNC assembly inh | HPGD inh | Lamin A splicing
Cc1ccc(OCC(=O)N2CCN(c3nnc(-c4ccc(C)cc4)c4ccccc34)CC2)cc1 | i | 14µM | i | i | ?
N#CCCn1c(=O)c(-c2ccccc2)nc2cnc(OCc3ccccc3)nc21 | i | ? | nt | ? | nt
Cc1ccccc1N1C(=O)C(Cl)=C(N2CCN(c3ccccc3)CC2)C1=O | i | ? | -85 | i | i
CN(C)c1ccc(C(C#N)c2ccc(Cl)cc2)nn1 (centres undefined) | nt | i | nt | nt | ?
Cc1ccc(-c2nc3c4ccccc4n(CC(=O)N4CCN(c5ccc(F)cc5)CC4)c(=O)n3n2)cc1 | nt | nt | nt | nt | i
CC(C)c1ccc(NCCC(=O)c2ccc(Br)cc2)cc1 | i | 4µM | ? | i | i
O=S(=O)(NC1CCCC1)c1ccc(S(=O)(=O)N2CCc3ccccc32)cc1 | i | 32µM | i | i | ?
CN1CCN(c2ncnc3ccc(-c4cccc(C#N)c4)cc23)CC1 | nt | 10µM | nt | nt | ?
O=C(c1ccc(Cl)cc1)c1nnc(-c2ccncc2)o1 | i | i | -82 | i | ?
COC(=O)c1ccc(Cl)cc1NC(=O)/C=C/c1ccc(C)o1 | i | 20µM | -124 | ? | i
CSC1=Nc2sc3c(c2C2=NCCN12)CCCC3 | i | 14µM | i | nt | i
O=[N+]([O-])c1ccc(CSc2ncnc3c2ncn3[C@@H]2O[C@@H](CO)[C@@H](O)[C@H]2O)cc1 | i | nt | nt | nt | nt
CCOC(=O)C1=C(C)NC(=S)NC1c1ccc(C)s1 (centres undefined) | nt | 2.5µM | nt | nt | i
C=CCNC(=O)c1ccc(C(=O)c2ccccc2)cc1 | i | ? | ? | 13µM | ?
Cc1cccc(NC(=O)NCCN2C(=O)C3C4C=CC(C4)C3C2=O)c1 (centres undefined) | i | ? | ? | i | i
Cc1ccc2cc(C)c(SCC(=O)NCc3ccco3)nc2c1 | nt | 14µM | nt | nt | ?
O=C(NCCCN1CCOCC1)c1ccc(Br)cc1 | i | i | i | i | i
CCOc1ccc(-n2c(SCC(=O)N3CCc4ccccc43)nc3c([nH]c4ccccc43)c2=O)cc1 | nt | nt | nt | nt | i
CCCC(CCC)C(=O)Nc1cccc(-c2cn3cccnc3n2)c1 | nt | nt | nt | nt | i
COc1ccc(CN2CCN(C(=O)c3ccco3)CC2)cc1OCc1ccccc1 | i | i | i | i | ?
Cc1c(NC(=O)C2CCCO2)cccc1[N+](=O)[O-] (centres undefined) | i | i | -85 | i | i
Cc1cnc(CNc2nc(-c3cccc(NS(C)(=O)=O)c3)nc3ccccc23)cn1 | nt | i | nt | nt | i
Cc1ccccc1C(=O)NCC(=O)NNC(=S)NC(=O)c1ccccc1C | i | i | i | 25µM | ?
COc1ccc(-n2c(=O)c(C)nc3cnc(N(C)C)nc32)cc1 | i | ? | nt | i | nt
CCCn1c(-c2ccc(OC)cc2)nc2ccccc21 | i | ? | i | i | ?
SMILES | 12-hLO inh | ALDH1A1 block | PNC assembly inh | HPGD inh | Lamin A splicing
CC(C)Cn1cc(C(=O)N2CCOCC2)c2c3ccccc3n(C)c2c1=O | i | i | i | nt | i
O=c1c(Cc2ccccc2)c(O)ccn1Cc1ccco1 | nt | i | nt | nt | nt
CCCCC(=O)Nc1ccc(Br)cc1C(=O)O | i | i | i | i | i
COC(=O)c1cc(C(=O)OC)cc(N2C(=O)CC(NNC(=O)c3ccc(C)cc3)C2=O)c1 (centres undefined) | i | i | i | 14.1µM | i
N#C/C(=C\c1ccc(O)c(O)c1)C(=O)NCCCCc1ccccc1 | ? | ? | nt | 8.9µM | nt
Nc1cc(Br)c(N)c(Br)c1 | i | i | -93 | i | i
CC(/C=C/c1ccc(C)o1)=C\C(=O)O | i | 20µM | i | i | i
N#Cc1c(NC(=O)c2ccncc2)sc2c1CCC2 | i | 10µM | i | i | ?
COc1cc2[nH]c(=O)n(Cc3ccccc3Cl)c(=O)c2cc1OC | i | ? | i | i | i
CCc1cc2c(N3CCN(c4ccccc4)CC3)ncnc2s1 | i | i | i | i | i
COc1cccc(C(=O)NCCc2sc(-c3cccc(C)c3)nc2C)c1 | nt | nt | nt | nt | i
C/C(=N\NC(=S)Nc1c(C)cccc1C)c1ccc(OC(F)F)cc1 | i | i | i | i | ?
CCOC(=O)c1c(NC(=O)CS(=O)(=O)c2cn(CC)c3ccccc23)sc2c1CCCCC2 | i | 10µM | i | i | ?
CN1CCCN=C1/C=C\c1cccs1 | i | i | nt | i | ?
